Experimental findings from PubChem BioAssay (Tox21) are described below.

Inconclusive results are not listed. Where a call stands in place of a potency, no number is given. Calls of active or inactive are those of the source. The call rests on the fitted dose curve.

One test concerns thyroid hormone receptor (rat, GH3 cells). Nature of the test: qHTS assay to identify small molecule agonists of the thyroid receptor (TR) signaling pathway (AID 743066). The following applies: GH3.TRE-Luc cells, TR agonist luciferase, 24 h; series mostly up to 83.9 µM. On the technique in general: qHTS replaces the single test concentration by a dilution series.
On to `O=C(O)CCC(=O)OC[C@@H](NC(=O)C(Cl)Cl)[C@H](O)c1ccc([N+](=O)[O-])cc1`, for which the Potency result was “inactive”.
For `Cc1ccc(Cl)cc1N`, the Potency result is “inactive”.
Consider `O=C(O)c1ccc(O)cc1O`, for which the Potency result was “inactive”.
With `CC(CN(CCN(CC(C)OCCO)CC(C)OCCO)CC(C)OCCO)OCCO` (stereo not given), the Potency result is “inactive”.
As for `CCC1CCC(CCC(=O)O)C1` (stereo not given), the Potency entry is “inactive”.
For `C1=CCC2CC=CC2C1` (stereo not given), the Potency entry was “inactive”.
With `O=C1OC[C@H](Cc2cccc(O)c2)[C@H]1Cc1cccc(O)c1`, the Potency entry was “inactive”.
With `O=C1CC[C@@H](C(=O)O)N1`, the Potency result was “inactive”.
For the compound `Nc1ccc(S(=O)(=O)NCc2ccccc2)cc1`, the Potency entry is “inactive”.
The same measure, in the same setting: then `CC(=O)C(C)=O`, with “inactive”; and `O=C(O)CCCc1c[nH]c2ccccc12`, with “inactive”.
As to `CCCCCC`, the Potency entry was “inactive”.
Still for that read-out and setting: for `CC1CCC(C(C)CS)CC1S` (stereo not given) the value was “inactive”.
On to `CC1=CC[C@@]23C[C@@H]1C(C)(C)[C@@H]2CC[C@H]3C`, for which the Potency result is “inactive”.
On to `COc1cc(S(=O)(=O)Nc2ccccc2)c(OC)cc1N`, for which the Potency result is “inactive”.
On to `CCCCCCOC(=O)CCCCC`, for which the Potency entry is “inactive”.
As to `COc1ccc(C)cc1`, the Potency entry was “inactive”.
For the compound `COc1ccc(N)c([N+](=O)[O-])c1`, the Potency entry was “inactive”.
For the compound `COC(CC(C)CCCC(C)(C)O)OC` (stereo not given), the Potency result is “inactive”.
Consider `CC(=O)OCC(=O)[C@@]1(OC(C)=O)[C@@H](C)C[C@H]2[C@@H]3C[C@H](F)C4=CC(=O)C=C[C@]4(C)[C@@]3(F)[C@@H](O)C[C@@]21C`, for which the Potency result is “inactive”.
With `CNCc1ccc(NC(=O)c2c[nH]c3c2C(=O)CCC3)cc1`, the Potency entry was “inactive”.
The same measure, in the same setting: for `COC(OC)OC` the value was “inactive”; for `CC(C)COC(=O)c1ccc(O)cc1`, “inactive”; for `CCCCCCCCCCCCCOC(=O)CCSCCC(=O)OCCCCCCCCCCCCC`, “inactive”.
Consider `Nc1ccc(F)cc1`, for which the Potency result is “inactive”.
For `C=Cc1ccc(OC(C)=O)cc1`, the Potency result was “inactive”.
Regarding `CSSc1ccoc1C`, the Potency entry is “inactive”.
Consider `CC(C)Cc1ccc(CC(=O)O)cc1`, for which the Potency entry was “inactive”.
Take `CCN(CC)c1ccc(C(=C2C=CC(=[N+](CC)CC)C=C2)c2ccc(S(=O)(=O)O)cc2S(=O)(=O)[O-])cc1`: the Potency entry is “inactive”.
As for `Cc1c[nH]c2ccccc12`, the Potency result was “inactive”.
Same read-out and setting: for `CC(=O)OCC1=C(C(=O)O)N2C(=O)[C@@H](NC(=O)CSc3ccncc3)[C@H]2SC1` the value was “inactive”.
The same measure, in the same setting: then `CC(=O)NCCO`, with “inactive”.
Regarding `O=C(O)CN1C(=O)c2cccc3cccc(c23)C1=O`, the Potency result is “inactive”.
In the case of `CC(C(=O)O)c1ccc(C(=O)c2cccs2)cc1` (stereo not given), the Potency result was “inactive”.
As to `CCCCCCC(CO)CCCC` (stereo not given), the Potency entry was “inactive”.
Regarding `CC[C@H]1OC(=O)[C@H](C)[C@@H](O[C@H]2C[C@@](C)(OC)[C@@H](O)[C@H](C)O2)[C@H](C)[C@@H](O[C@@H]2O[C@H](C)C[C@H](N(C)C)[C@H]2O)[C@](C)(O)C[C@@H](C)C(=O)[C@H](C)[C@@H](O)[C@]1(C)O`, the Potency entry was “inactive”.
On to `CC1CCCO1` (stereo not given), for which the Potency result was “inactive”.

Test system in another test: not listed separately
Kind of test: qHTS assay to identify small molecule antagonists of the estrogen receptor alpha (ER-alpha) signaling pathway - cell viability counter screen (AID 743074).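 Further: HEK293 cells carrying ER-alpha-UAS-bla reporter stimulated with 17beta-estradiol; nearly all actives have a fitted effect of over 45% in size.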 Further: potency means the concentration at half of the fitted maximal effect. The following applies: ERalpha-bla HEK293 viability, CellTiter-Glo luminescence, 18 h; series mostly up to 69.4 µM.
As for `O=C(O)CCC(=O)OC[C@@H](NC(=O)C(Cl)Cl)[C@H](O)c1ccc([N+](=O)[O-])cc1`, the Potency result was “inactive”.
Regarding `Cc1ccc(Cl)cc1N`, the Potency entry was “inactive”.
On to `O=C(O)c1ccc(O)cc1O`, for which the Potency entry is “inactive”.
As to `CC(CN(CCN(CC(C)OCCO)CC(C)OCCO)CC(C)OCCO)OCCO` (stereo not given), the Potency result was “inactive”.
On the same count and under the same terms, then `CCC1CCC(CCC(=O)O)C1` (stereo not given), with “inactive”; and `C1=CCC2CC=CC2C1` (stereo not given), with “inactive”.
In the case of `O=C1OC[C@H](Cc2cccc(O)c2)[C@H]1Cc1cccc(O)c1`, the Potency result is “inactive”.
Regarding `O=C1CC[C@@H](C(=O)O)N1`, the Potency result is “inactive”.
In the case of `Nc1ccc(S(=O)(=O)NCc2ccccc2)cc1`, the Potency result was “inactive”.
As to `CC(=O)C(C)=O`, the Potency result is “inactive”.
Take `O=C(O)CCCc1c[nH]c2ccccc12`: the Potency entry is “inactive”.
`CCCCCC`: the Potency result is “inactive”.
Turning to `CC1CCC(C(C)CS)CC1S` (stereo not given), the Potency result is “inactive”.
As to `CC1=CC[C@@]23C[C@@H]1C(C)(C)[C@@H]2CC[C@H]3C`, the Potency result was “inactive”.
As for `CCCCCCOC(=O)CCCCC`, the Potency entry is “inactive”.
Turning to `COc1ccc(C)cc1`, the Potency entry was “inactive”.
The same measure, in the same setting: then `COc1ccc(N)c([N+](=O)[O-])c1`, with “inactive”; and `COC(CC(C)CCCC(C)(C)O)OC` (stereo not given), with “inactive”; and `CC(=O)OCC(=O)[C@@]1(OC(C)=O)[C@@H](C)C[C@H]2[C@@H]3C[C@H](F)C4=CC(=O)C=C[C@]4(C)[C@@]3(F)[C@@H](O)C[C@@]21C`, with “inactive”.
`CNCc1ccc(NC(=O)c2c[nH]c3c2C(=O)CCC3)cc1`: the Potency result was “inactive”.
Still for that read-out and setting: for `CC(C)COC(=O)c1ccc(O)cc1` the value was “inactive”; for `CCCCCCCCCCCCCOC(=O)CCSCCC(=O)OCCCCCCCCCCCCC`, “inactive”.
In the case of `CSSc1ccoc1C`, the Potency result was “inactive”.
On to `CC(C)Cc1ccc(CC(=O)O)cc1`, for which the Potency result was “inactive”.
Regarding `CCN(CC)c1ccc(C(=C2C=CC(=[N+](CC)CC)C=C2)c2ccc(S(=O)(=O)O)cc2S(=O)(=O)[O-])cc1`, the Potency was 24.5 µM (active).
Take `Cc1c[nH]c2ccccc12`: the Potency entry is “inactive”.
For `CC(=O)OCC1=C(C(=O)O)N2C(=O)[C@@H](NC(=O)CSc3ccncc3)[C@H]2SC1`, the Potency entry was “inactive”.
For the compound `CC(=O)NCCO`, the Potency entry is “inactive”.
`O=C(O)CN1C(=O)c2cccc3cccc(c23)C1=O`: the Potency entry is “inactive”.
For `CC(C(=O)O)c1ccc(C(=O)c2cccs2)cc1` (stereo not given), the Potency entry was “inactive”.
As to `CCCCCCC(CO)CCCC` (stereo not given), the Potency result is “inactive”.
With `CC[C@H]1OC(=O)[C@H](C)[C@@H](O[C@H]2C[C@@](C)(OC)[C@@H](O)[C@H](C)O2)[C@H](C)[C@@H](O[C@@H]2O[C@H](C)C[C@H](N(C)C)[C@H]2O)[C@](C)(O)C[C@@H](C)C(=O)[C@H](C)[C@@H](O)[C@]1(C)O`, the Potency entry was “inactive”.
On the same count and under the same terms, for `CC1CCCO1` (stereo not given) the value was “inactive”.
